Screen size: about 360,000 compounds; about 25,000 (6.9%) were called active. Roughly 9% stayed inconclusive and do not appear here. What follows is part of a selection rich in actives, with near analogues and random picks from the rest. A call without a number means that no potency is given here. Values without a mark were called inactive. The call rests on the fitted dose curve; in most records, active means well fitted inhibition curve with a large enough effect; inconclusive means small, poorly fitted or top-dose-only effect; inactive means flat fitted curve, though single readings scatter.
Potency means the concentration at half of the fitted maximal effect.

Chain of Luciferin 4-monooxygenase (Photinus pyralis) (P08659 whole entry, looked up): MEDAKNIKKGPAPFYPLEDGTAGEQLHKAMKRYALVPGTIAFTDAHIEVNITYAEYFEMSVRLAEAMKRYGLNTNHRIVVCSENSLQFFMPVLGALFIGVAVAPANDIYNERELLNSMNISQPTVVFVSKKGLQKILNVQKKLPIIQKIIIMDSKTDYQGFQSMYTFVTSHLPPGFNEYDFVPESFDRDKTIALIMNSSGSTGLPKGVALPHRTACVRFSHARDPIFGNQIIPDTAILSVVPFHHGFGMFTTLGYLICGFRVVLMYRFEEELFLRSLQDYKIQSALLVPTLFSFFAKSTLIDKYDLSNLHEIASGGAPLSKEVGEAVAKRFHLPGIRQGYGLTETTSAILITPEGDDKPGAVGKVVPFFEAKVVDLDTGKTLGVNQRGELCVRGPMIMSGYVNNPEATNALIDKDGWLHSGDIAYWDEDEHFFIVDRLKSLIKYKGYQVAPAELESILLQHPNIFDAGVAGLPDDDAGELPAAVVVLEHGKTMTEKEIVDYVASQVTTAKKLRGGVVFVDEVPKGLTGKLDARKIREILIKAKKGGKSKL

The test has as its target Luciferin 4-monooxygenase (Photinus pyralis) (UniProt P08659). Kind of test: qHTS profiling assay for firefly luciferase inhibitor/activator using purifed enzyme and Km concentrations of substrates (counterscreen for miR-21 project). Further: nearly all actives have a fitted effect of over 55% in size. The conditions noted are these: purified FLuc, luminescence inhibition; series mostly up to 57.5 µM. The gist of the method: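 Purified P. pyralis luciferase (10nM final) with 10uM D-luciferin and 10uM ATP (Km levels) in 50mM Tris acetate pH 7.5, 10mM Mg acetate, 0.01% Tween-20, 0.05% BSA; qHTS 6-point titration, ~60 µM downward; luminescence read.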
Consider `Cc1ccc(O)c(NC(=O)CCS(=O)(=O)c2nc(-c3ccc4c(c3)OCO4)cc(C(F)(F)F)n2)c1`, for which the Potency result was “inactive”.

As for `COc1ccc(C2=Nc3cc(C)ccc3OC2)cc1`, the Potency was 0.379 µM (active). As to `CSc1c(SCc2ccccc2)cnn(Cc2ccccc2)c1=O`, the Potency entry is “inactive”. Same read-out and setting: the result for `CCOc1cccc(NC(=O)Cn2nc(-c3ccc4c(c3)OCCO4)ccc2=O)c1` reads “inactive”. Regarding `CCC(=O)Nc1cccc(C2=NOC3(C2)C[C@@H](C(N)=O)N(C(=O)c2cc([N+](=O)[O-])cc([N+](=O)[O-])c2C)C3)c1` (stereo partly specified), the Potency entry is “inactive”.

Consider `Cc1nc(SCC(=O)N2CCN(c3ccccc3)CC2)[nH]c(=O)c1C`, for which the Potency entry is “inactive”. With `COc1cccc(N2C(=O)C3CCCN3C2c2ccc(F)cc2)c1` (stereo unspecified), the Potency result is “inactive”.

Regarding `COC(=O)/C(=C1\Oc2ccc(C(C)(C)C)cc2S1)C(F)(F)F`, the Potency was 3.79 µM (active). Still for that read-out and setting: the result for `COC(=O)CCc1sc(Nc2ccc(Br)cc2)nc1-c1ccc(OC)cc1` reads “inactive”; that for `CCOC(=O)c1c(NC(C)=O)sc2c(O)c(Br)ccc12`, “inactive”. On the same count and under the same terms, the result for `CCN(C(=O)COC(=O)c1c(C)nn(-c2ccccc2)c1Cl)c1c(N)n(Cc2ccccc2)c(=O)[nH]c1=O` reads “inactive”.

Regarding `COc1ccc(C(=O)NC(Cc2ccc(OC(=O)c3ccc(OC)cc3)cc2)C(=O)O)cc1` (stereo unspecified), the Potency is 12 µM (active). The same measure, in the same setting: then `COc1ccccc1CNC(=O)C(=O)NCC(c1cccs1)S(=O)(=O)c1cccs1` (stereo unspecified), with “inactive”; and `Cc1cc(C)cc(OCC(=O)Nc2nc(-c3ccc(F)cc3)ns2)c1`, with “inactive”; and `O=C(O)CCC(=O)Nc1ccc(N2CCOCC2)cc1`, with “inactive”.

In the case of `CC(Sc1nncn1C)C(=O)Nc1ccccc1-c1ccccc1` (stereo unspecified), the Potency entry is “inactive”. Same read-out and setting: then `CC(=O)Oc1ccc2c(C)c(CC(C)O)c(=O)oc2c1` (stereo unspecified), with “inactive”; and `Cc1ccc(C)c(OCCC(=O)Nc2cccc(S(=O)(=O)N3CCCC3)c2)c1`, with “inactive”. With `COc1ccccc1CNC(=O)c1ccc(NC(=O)N2CC(C)Sc3ccccc32)cc1` (stereo unspecified), the Potency result is “inactive”. As to `CCc1nnc(NC(=O)c2nc3nccc(C)n3n2)s1`, the Potency result was “inactive”. On the same count and under the same terms, the result for `O=C(CNc1ccccc1N1CCCC1=O)Nc1cc(Cl)ccc1-n1cncn1` reads “inactive”. `C/C(=N\NC(=O)c1nc(C)cc(C)n1)c1ccccc1`: the Potency is 12 µM (active). `Cc1nn(CC(=O)N/N=C/c2ccc(F)cc2)c(C)c1[N+](=O)[O-]`: the Potency result was “inactive”. As for `COc1ccc(N2C(=O)CS(=O)(=O)C23C(=O)N(Cc2ccc(C)cc2)c2ccccc23)cc1Cl` (stereo unspecified), the Potency result is “inactive”. Still for that read-out and setting: the result for `Cc1cccc2c1N(CCOc1ccccc1)C(=O)C2=O` reads “inactive”. Same read-out and setting: the result for `COc1ccc(/C=N/NC(=O)c2ccc(Cl)cc2)cc1COC(C)=O` reads “inactive”. On the same count and under the same terms, the result for `COc1ccc(-n2ncc3c(N4CCCc5ccccc54)ncnc32)cc1` reads 1.35 µM (active); that for `CCc1ccc(C2CC(=O)c3c([nH]c(C(=O)OCc4ccc(C)cc4)c3C)C2)cc1` (stereo unspecified), “inactive”. Take `CCOc1ccc(NC(=O)Nc2cc(C)on2)cc1`: the activity change, negative = inhibition was -5.5% [at 2.3 µM]. As for `CC(C)NS(=O)(=O)c1ccc(NC(=O)c2cccnc2)cc1`, the Potency entry is “inactive”. Still for that read-out and setting: then `Cc1ccc2oc(=O)c3cnn(CC(=O)N4CCN(c5cccc(Cl)c5)CC4)c3c2c1`, with “inactive”. The same measure, in the same setting: then `CCOc1ccc(Nc2oc(/C=C/c3ccc(F)cc3)nc2C#N)cc1`, with “inactive”; and `CCCC12CN3CC(C)(CN(C1)C3c1ccccc1Cl)C2=O` (stereo unspecified), with “inactive”.

With `CCc1ccc(Nc2nn3c(=O)c4cc5c(cc4nc3s2)OCO5)cc1`, the Potency result was “inactive”. As to `N#Cc1c(NC(=O)CCCl)sc2c1CCCCC2`, the Potency result is “inactive”. `Cn1ccnc1SCC(=O)Nc1ccc2c(c1)OCCO2`: the Potency is 23.9 µM (active). Still for that read-out and setting: then `O=C(NN=C1CCC(=NNC(=O)c2cccnc2)CC1)c1cccnc1`, with “inactive”. On the same count and under the same terms, the result for `COc1ccccc1-c1cc(C(F)(F)F)nc(S(=O)(=O)CCCC(=O)Nc2ccc(F)cc2F)n1` reads “inactive”; that for `CCc1ccc(N(CC)C(=O)CCn2cnc3onc(-c4ccc(F)cc4)c3c2=O)cc1`, “inactive”. Same read-out and setting: the result for `Cc1cc(C)c2oc(C(=O)Nc3ccc(S(=O)(=O)N4CCCCCC4)cc3)cc(=O)c2c1` reads “inactive”; that for `CCOc1cc(/C=N/NC(=O)CN2CCCCC2)ccc1O`, “inactive”; that for `Cc1ccc(NC(=O)c2ccc(Oc3ncccn3)cc2)cc1`, 15.1 µM (active). In the case of `COCCn1c(C)cc(C(=O)CSc2ncnc3sc4c(c23)CCC4)c1C`, the activity change, negative = inhibition was 8.69% [at 2.3 µM]. On to `Cc1cccc(NC(=O)Cn2nc(-c3ccc(Cl)cc3)c3ccccc3c2=O)c1`, for which the Potency entry is “inactive”.

Take `Cc1ccc(S(=O)(=O)N2CCCCC2)cc1C(=O)N1CCN(CCO)CC1`: the Potency result is “inactive”. On the same count and under the same terms, the result for `Cc1ccnc(NC(=O)C(C)N2C(=O)c3ccccc3C2=O)c1` (stereo unspecified) reads “inactive”; that for `Cc1ccc(OCC(=O)Nn2cnc3ccccc32)cc1`, “inactive”. Same read-out and setting: then `O=C(N/N=C/c1cccc(OCc2ccccc2)c1)c1ccc(Br)o1`, with 21.3 µM (active); and `CCCCCc1ccc(-c2ccc(C(=O)O)cc2)nc1`, with 0.675 µM (active). Take `COc1ccc2c(c1OC)C(=O)N(c1ncn[nH]1)C2`: the Potency result is “inactive”. The same measure, in the same setting: the result for `O=C(NCCc1ccccc1)c1cnc2sc(N3CCCC3)nn2c1=O` reads “inactive”. `Cc1cc(N2CCOCC2)nc(-c2ccc(Br)cc2)n1`: the Potency entry is “inactive”. As for `COc1cc2ccccc2cc1C(=O)N1CCOCC1`, the Potency entry is “inactive”. Consider `Cc1ccc(-c2nc(C#N)c(NCCCn3ccnc3)o2)cc1`, for which the Potency is 21.3 µM (active). For the compound `COc1cc(OC)cc(C(=O)NCC(=O)N2CCCCCCC2)c1`, the Potency entry was “inactive”. For the compound `Cc1cc(NC(=O)CCS(=O)(=O)c2ccc(F)cc2)no1`, the Potency result is “inactive”. As for `COc1ccc(N2C(=O)CC(Nc3ccc(F)cc3)C2=O)c([N+](=O)[O-])c1` (stereo unspecified), the Potency result was “inactive”. On to `COc1ccc(Nc2nc(=O)[nH]nc2C)cc1`, for which the Potency result is “inactive”. With `O=C(Nc1cccc(Cl)c1)OCc1ccccn1`, the Potency was 26.9 µM (active). For the compound `COc1ccc(Nc2ncnc3ccc(Br)cc23)c(OC)c1`, the Potency is 26.9 µM (active). On to `O=C1CC(c2ccc(F)cc2F)c2cc3c(cc2N1)OCO3` (stereo unspecified), for which the Potency result was “inactive”. Same read-out and setting: then `O=C(Nc1cccc(OCC(=O)N2CCOCC2)c1)C1CCCCC1`, with “inactive”. Take `CC(C)C(=O)OCC(=O)Nc1ccc2c(c1)CCC2`: the Potency was 19 µM (active).

On to `CCCn1nc(NS(=O)(=O)c2ccccc2)c2cc3cc(C)ccc3nc21`, for which the Potency is 16.9 µM (active). For the compound `O=C(Nc1ccc(Oc2ccccc2)cc1)C1CCN(S(=O)(=O)c2ccc(Cl)cc2)CC1`, the Potency result was “inactive”. Same read-out and setting: then `CC(C)(C)Nc1c(-c2cccs2)nc2ccccn12`, with “inactive”.

The values are drawn from PubChem BioAssay AID588342 (National Center for Advancing Translational Sciences (NCATS), 2011).
